Reference: PubChem BioAssay (Tox21)
Values joined by “and” are separate entries in the source; they are usually repeats but may differ in a detail not shown here. Equal entries are not always repeated. Results filed as inconclusive are left out. Values without a mark were called inactive. Active and inactive are the calls of the source. Calls come from the whole dose curve; as a rule, active = well fitted curve in the direction sought with a large enough effect in the repeat runs; inconclusive = weak or mixed curves; inactive = no such curve, though single readings can be large; an effect the other way counts as inactive or inconclusive.

Tested on: not listed separately
Experiment: qHTS assay to identify small molecule agonists of the retinoic acid receptor (RAR) signaling pathway (AID 1159553)
Conditions: C3RL4 RARE luciferase reporter, agonist, 6 h; series mostly up to 73.3 µM; activation: at the top concentration
Procedure, shortened: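 In this cell-based screen, 1,000 C3RL4 cells per well were cultured overnight, dosed with test chemicals in DMSO for 6 hr, and assessed for RARE luciferase luminescence.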
% is set by controls: 0 for no effect and ±100 for the full control effect.

SMILES | activation
O=C(Oc1ccccc1)c1ccccc1C(=O)Oc1ccccc1 | -8.84%
NC(=O)CC[C@@H]1NC(=O)[C@H](Cc2ccccc2)NC(=O)[C@H](Cc2ccc(O)cc2)NC(=O)CCSSC[C@@H](C(=O)N2CCC[C@H]2C(=O)N[C@@H](CCCN=C(N)N)C(=O)NCC(N)=O)NC(=O)[C@H](CC(N)=O)NC1=O | 0.202%
CC(C)(C)C(=O)OCOC(=O)[C@@H]1N2C(=O)[C@@H](NC(=O)[C@H](N)c3ccccc3)[C@H]2SC1(C)C | -3.78%
CC(NN)c1ccccc1 (centres undefined) | 4.74% [at 34.3 µM]
Cc1cccc(S(=O)(=O)O)c1C | 0.144%
O=C(c1ccc(F)cc1)C1CCN(CCn2c(=O)[nH]c3ccccc3c2=O)CC1 | 3.52%
CC(C)CCCCCCCCCCCCCCC(=O)O | -2.2%

Tested on: not listed separately
Experiment: qHTS assay to identify small molecule antagonists of the estrogen related receptor (ERR) signaling pathway from Tox21 library - cell viability counter screen (AID 1224834); note: nearly all actives have a fitted effect of over 30% in size; note: potency is the fitted concentration of half-maximal effect
Conditions: ERR reporter cells viability, CellTiter-Fluor, 17.5 h; series mostly up to 92.4 µM; viability change, negative = cytotoxic: at the top concentration
Procedure, shortened: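 Counter screen run in ERR cells (2,000 cells/well): cells pre-incubated 6 h, then treated with compounds for 17.5 h at 37 C. Fluorescence was read 30 min after CellTiter-Fluor addition.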

SMILES | Potency | viability change, negative = cytotoxic
C=CC(=O)OCC(CO)(COC(=O)C=C)COC(=O)C=C | 6.88 µM (active) and 13.7 µM (active) | 
CNC(=O)c1ccccc1 |  | -3.13%
Oc1ccc2c(c1)-c1ccccc1C2 |  | 1.13%
COC(=O)C1=C(C)NC(C)=C(C(=O)OCCc2ccc(N3CCN(C(c4ccccc4)c4ccccc4)CC3)cc2)C1c1cccc([N+](=O)[O-])c1 (centres undefined) |  | -4.7% [at 42.5 µM]
C[C@]12CCC(=O)C=C1CC[C@@H]1[C@@H]2[C@@H](O)C[C@@]2(C)[C@H]1CC[C@]2(O)C(=O)COC(=O)CCC(=O)O |  | 0.743% [at 42.5 µM]
NC(=O)CC[C@@H]1NC(=O)[C@H](Cc2ccccc2)NC(=O)[C@H](Cc2ccc(O)cc2)NC(=O)CCSSC[C@@H](C(=O)N2CCC[C@H]2C(=O)N[C@@H](CCCN=C(N)N)C(=O)NCC(N)=O)NC(=O)[C@H](CC(N)=O)NC1=O |  | 8.03% [at 42.5 µM]
CC(C)(C)C(=O)OCOC(=O)[C@@H]1N2C(=O)[C@@H](NC(=O)[C@H](N)c3ccccc3)[C@H]2SC1(C)C |  | -0.605% [at 42.5 µM]
CC(NN)c1ccccc1 (centres undefined) |  | 6.9% [at 19 µM]
Nc1ccc(N)c2ccccc12 | 30.6 µM (active) | 
CC1(C)CCC(C)(C)c2cc(C(=O)Nc3ccc(C(=O)O)cc3)ccc21 |  | -9.21%
Cc1cccc(S(=O)(=O)O)c1C |  | 0.619%
c1ccc(CSCc2ccccc2)cc1 |  | 1.18%
COC(=O)c1cc(Cl)ccc1OC |  | 5.09% [at 42.5 µM]
CCCCCCCC(=O)[O-].CCCCCCCC(=O)[O-].[Zn+2] |  | 6.45% [at 42.5 µM]
CCCC/C=C/CCCCO |  | 9.31%
CCCCCCCC[P+](CCCCCCCC)(CCCCCCCC)CCCCCCCC | 9.63 µM (active) | 
CCCCCCCCCCCC[N+](C)(C)CCCCCCCCCCCC | 27.3 µM (active) | 
CC(C)C(C)(C)C(C)(C)C(C)(C)S |  | 2.3%
C[C@@H](NCCCc1cccc(C(F)(F)F)c1)c1cccc2ccccc12 | 29.8 µM (active) | 
CNc1ccc(O)cc1 | 43.2 µM (active) | 
CC(C)CCCCCCCCCCCCCCC(=O)O |  | -5.7%

Target: Luciferin 4-monooxygenase (Photinus pyralis) (UniProt P08659)
Experiment: qHTS assay to identify small molecule inhibitors of firefly luciferase (AID 1224835); note: nearly all actives have a fitted effect of over 25% in size; note: potency is the fitted concentration of half-maximal effect
Conditions: purified P. pyralis luciferase, luminescence inhibition; series mostly up to 115 µM; activity change, negative = inhibition: at the top concentration
Procedure, shortened: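 Quantitative HTS format; KM concentrations of both substrates. Purified P. pyralis FLuc activity quantified from luminescence images.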

Luciferin 4-monooxygenase (Photinus pyralis), sequence (P08659 whole entry, looked up): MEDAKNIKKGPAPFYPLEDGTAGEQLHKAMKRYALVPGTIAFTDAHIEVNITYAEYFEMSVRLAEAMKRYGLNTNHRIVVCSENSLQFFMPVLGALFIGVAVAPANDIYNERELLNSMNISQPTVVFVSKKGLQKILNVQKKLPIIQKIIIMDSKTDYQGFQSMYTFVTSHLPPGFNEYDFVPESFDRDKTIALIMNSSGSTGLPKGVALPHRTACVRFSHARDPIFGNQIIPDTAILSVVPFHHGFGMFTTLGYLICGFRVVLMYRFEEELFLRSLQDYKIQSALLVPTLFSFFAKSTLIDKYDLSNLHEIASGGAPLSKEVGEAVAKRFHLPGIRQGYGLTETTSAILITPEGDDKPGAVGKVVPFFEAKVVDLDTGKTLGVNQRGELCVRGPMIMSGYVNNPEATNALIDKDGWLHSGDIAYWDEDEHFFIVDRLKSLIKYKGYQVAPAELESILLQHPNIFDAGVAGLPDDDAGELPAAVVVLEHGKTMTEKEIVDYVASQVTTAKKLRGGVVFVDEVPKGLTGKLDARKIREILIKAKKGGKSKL

SMILES | Potency | activity change, negative = inhibition
C=CC(=O)OCC(CO)(COC(=O)C=C)COC(=O)C=C | inactive | 
CSc1ccc2c(c1)C(N1CCN(C)CC1)Cc1ccccc1S2 (centres undefined) |  | 1.52% [at 52.9 µM]
Cc1nc(-c2ccc3c(c2)CCN(CCC2CCC(NC(=O)/C=C/c4ccc(F)cc4)CC2)CC3)no1 (centres undefined) |  | 0.0687% [at 52.9 µM]
CNC(=O)c1ccccc1 |  | 3.27%
CCc1cc(Cc2cc(CC)c(N)c(CC)c2)cc(CC)c1N |  | -1.94%
CCC(CN)=C(c1ccccc1)c1ccccc1 |  | 3.47% [at 52.9 µM]
CCCCN1C(=O)[C@@H]([C@H](O)C2CCCCC2)NC(=O)C12CCN(Cc1ccc(Oc3ccc(C(=O)O)cc3)cc1)CC2 |  | 7.38%
O=C(Oc1ccccc1)c1ccccc1C(=O)Oc1ccccc1 |  | 0.734%
COC(=O)C1=C(C)NC(C)=C(C(=O)OCCc2ccc(N3CCN(C(c4ccccc4)c4ccccc4)CC3)cc2)C1c1cccc([N+](=O)[O-])c1 (centres undefined) |  | 1.3% [at 52.9 µM]
C[C@]12CCC(=O)C=C1CC[C@@H]1[C@@H]2[C@@H](O)C[C@@]2(C)[C@H]1CC[C@]2(O)C(=O)COC(=O)CCC(=O)O |  | 0.677% [at 52.9 µM]
NC(=O)CC[C@@H]1NC(=O)[C@H](Cc2ccccc2)NC(=O)[C@H](Cc2ccc(O)cc2)NC(=O)CCSSC[C@@H](C(=O)N2CCC[C@H]2C(=O)N[C@@H](CCCN=C(N)N)C(=O)NCC(N)=O)NC(=O)[C@H](CC(N)=O)NC1=O |  | -0.108% [at 52.9 µM]
O=c1cccccc1O |  | 6.57%
CC(C)(C)C(=O)OCOC(=O)[C@@H]1N2C(=O)[C@@H](NC(=O)[C@H](N)c3ccccc3)[C@H]2SC1(C)C |  | 0.286% [at 52.9 µM]
CCOC(=O)c1nc(C(Cl)(Cl)Cl)n(-c2ccc(Cl)cc2Cl)n1 |  | -1.17%
CC(NN)c1ccccc1 (centres undefined) |  | -10.4% [at 23.6 µM]
CCCC(=O)OC[C@@H](OC(=O)CCC)[C@@H](OC(=O)CCC)[C@H](Cn1c2nc(=O)[nH]c(=O)c-2nc2cc(C)c(C)cc21)OC(=O)CCC |  | -0.302% [at 52.9 µM]

SMILES | Potency | activity change, negative = inhibition
Nc1ccc(N)c2ccccc12 |  | -37.2%
CC1(C)CCC(C)(C)c2cc(C(=O)Nc3ccc(C(=O)O)cc3)ccc21 | 79.6 µM (active) | 
Cc1cccc(S(=O)(=O)O)c1C |  | 3.14%
COC(=O)c1cc(Cl)ccc1OC |  | 0.503% [at 52.9 µM]
CC[C@@]1(O)C(=O)OCc2c1cc1n(c2=O)Cc2c-1nc1ccccc1c2/C=N/OC(C)(C)C |  | -7.23% [at 52.9 µM]
CCCCCCCC(=O)[O-].CCCCCCCC(=O)[O-].[Zn+2] | 34.7 µM (active) | 
O=C(c1ccc(F)cc1)C1CCN(CCn2c(=O)[nH]c3ccccc3c2=O)CC1 |  | 0.743% [at 52.9 µM]
CCCC/C=C/CCCCO |  | -4.39%
CCCCCCCC[P+](CCCCCCCC)(CCCCCCCC)CCCCCCCC | 62.9 µM (active) | 
CCCCCCCCCCCC[N+](C)(C)CCCCCCCCCCCC | 79.6 µM (active) | 
CC(C)C(C)(C)C(C)(C)C(C)(C)S |  | -1.39%
C[C@@H](NCCCc1cccc(C(F)(F)F)c1)c1cccc2ccccc12 |  | 2.86% [at 52.9 µM]
CNc1ccc(O)cc1 | 39.8 µM (active) | 
O=C(c1ccc(O)cc1O)c1ccc(O)cc1O | 40 µM (active) and 44.8 µM (active) | 
CC(C)CCCCCCCCCCCCCCC(=O)O | 35.6 µM (active) | 
